The entries come from a sample that favours hits as a whole.
EZH2 inh = inhibitors of human EZH2/PRC2 methyltransferase; Q15910; PRC2 H3K27 methylation, DELFIA TRF, 1 h; inhibition, % at 12.5 µM; 57,000 tested, 0.35% active; AID 651548;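 active = mean inhibition of replicates at least 50% and every single replicate also reaching 50%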;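 note: dimethyl H3K27 on biotinylated H3 21-44 peptide detected by antibody; plate controls were median neutral control wells for no effect and median positive control wells for full effect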
Target sequence (Q15910 whole entry, looked up): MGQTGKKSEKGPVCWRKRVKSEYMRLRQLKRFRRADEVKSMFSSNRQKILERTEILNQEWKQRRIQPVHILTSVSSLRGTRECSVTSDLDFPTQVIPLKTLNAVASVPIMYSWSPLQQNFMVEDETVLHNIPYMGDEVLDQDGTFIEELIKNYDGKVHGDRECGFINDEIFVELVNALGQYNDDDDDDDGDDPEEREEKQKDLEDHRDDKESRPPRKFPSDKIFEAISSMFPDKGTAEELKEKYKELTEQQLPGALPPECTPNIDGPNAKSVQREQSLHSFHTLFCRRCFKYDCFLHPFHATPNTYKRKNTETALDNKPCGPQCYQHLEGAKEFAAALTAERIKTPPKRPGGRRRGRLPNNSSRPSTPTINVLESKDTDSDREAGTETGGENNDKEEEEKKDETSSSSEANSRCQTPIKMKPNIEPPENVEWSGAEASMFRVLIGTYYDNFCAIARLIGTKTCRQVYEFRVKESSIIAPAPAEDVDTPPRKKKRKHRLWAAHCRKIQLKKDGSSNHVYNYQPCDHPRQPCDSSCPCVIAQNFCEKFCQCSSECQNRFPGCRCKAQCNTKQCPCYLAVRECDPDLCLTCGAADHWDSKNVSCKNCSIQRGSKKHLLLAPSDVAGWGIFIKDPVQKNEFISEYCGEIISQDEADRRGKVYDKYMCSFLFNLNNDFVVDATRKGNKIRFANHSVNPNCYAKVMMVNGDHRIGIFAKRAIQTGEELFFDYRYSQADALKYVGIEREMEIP
An asterisk follows results filed as active.

SMILES	EZH2 inh
COC(=O)CCCCCCC(=O)N/N=C/c1ccc(OCCO)cc1	18
CC(C)CC#Cc1ccc2c(c1)O[C@@H](CN(C)Cc1ccccc1)[C@@H](C)CN([C@H](C)CO)S2(=O)=O	31
O=C(CCc1ccc(O)cc1)c1c(O)c([C@@H]2O[C@H](CO)[C@@H](O)[C@H](O)[C@H]2O)c(O)c([C@@H]2O[C@H](CO)[C@@H](O)[C@H](O)[C@H]2O)c1O	11
CC1(C)CC[C@]2(C(=O)O)CC[C@]3(C)C(=CCC4[C@@]5(C)CC[C@H](O[C@@H]6OC[C@H](O)[C@H](O)[C@H]6O)[C@@](C)(CO)C5CC[C@]43C)C2C1 (stereo not given in full)	-12
O=[N+]([O-])c1ccc(OCc2nc(-c3cccnc3)no2)cc1	3
O=S(=O)(Nc1cccnc1)c1cccc(S(=O)(=O)c2ccc(Cl)c(Cl)c2)c1	11
COCCOC(=O)N1C(=O)[C@@]2(c3cc(C#CCC(C(=O)OC)C(=O)OC)ccc31)[C@H](C(=O)N1CCc3cc(OC)c(OC)cc3C1)[C@H]1C(=O)O[C@H](c3ccccc3)[C@H](c3ccccc3)N1[C@@H]2c1ccccc1OCCO	-21
Cn1nnnc1SCC(=O)Nc1ccc2ccccc2c1	2
COc1ccc(/C=C/C(=O)O[C@H]2[C@H](OC3C4O[C@]4(CO)[C@H]4C(O[C@@H]5O[C@H](CO)[C@@H](O)[C@H](O)[C@H]5O)OC=C[C@@H]34)O[C@@H](C)[C@H](O)[C@H]2O)cc1 (stereo not given in full)	8
O=C(CSc1n[nH]c(-c2ccc(Cl)cc2Cl)n1)Nc1ccccc1F	-5
N#CC(OC1OC(COC2OCC(OC(=O)/C=C/c3ccc(OC4OC(CO)C(O)C(O)C4O)cc3)C(O)C2O)C(O)C(O)C1O)c1ccccc1 (stereo not given)	90*
CCOc1ccc2[nH]c(C)c(CCC(C)=O)c(=O)c2c1	-6
C[C@H](CO)N1C[C@H](C)[C@H](CN(C)Cc2ccccc2)Oc2cc(C3=CCCCC3)ccc2S1(=O)=O	22
C[C@H]1CN([C@@H](C)CO)S(=O)(=O)c2ccc(C3=CCCCC3)cc2O[C@H]1CN(C)Cc1ccccc1	56*
CC(C)(C)[S@@](=O)N1Cc2cc(C(=O)NCCc3ccncc3)nc(-c3cccc(-c4ccc(C#N)cc4)c3)c2[C@H]1CCO	50*
O=C(OCCSc1cnc2ccccc2n1)c1cc(Cl)cc(Cl)c1	7
CC(=O)c1ccc(NC(=O)CSc2nc(-c3ccccc3)c(C#N)c(=O)[nH]2)cc1	-8
COc1cc(/C=C/c2cc(O)cc(O[C@@H]3O[C@H](CO)[C@@H](O)[C@H](O)[C@H]3O)c2)ccc1O[C@@H]1O[C@H](CO)[C@@H](O)[C@H](O)[C@H]1O	28
O=C(CSc1nc2ccc([N+](=O)[O-])cc2[nH]1)Nc1cc(C(F)(F)F)cc(C(F)(F)F)c1	17
COc1ccc(-c2cc(=O)c3c(O)c(OC)c(O[C@H]4O[C@H](CO[C@@H]5O[C@@H](C)[C@H](O)[C@@H](O)[C@H]5O)[C@@H](O)[C@H](O)[C@H]4O)cc3o2)cc1	-1
Cn1nnnc1SCC(=O)Nc1ncccn1	-12
C=Cc1ccc(O[C@@H]2O[C@H](CO[C@@H]3O[C@@H](C)[C@H](O)[C@@H](O)[C@H]3O)[C@@H](O)[C@H](O)[C@H]2O)cc1	87*
COc1cc(Cc2nccc3cc(OC)c(OC)cc23)c(NC(=O)c2cccc(Br)c2)cc1OC	-1
COc1ccc(/C=N/NC(=O)c2ccc(C(=O)NO)cc2)c(OC)c1	-1
CC(C)OC(=O)CSc1nc2c(c(-c3ccccc3)c1C#N)CCC2	36
SMILES	EZH2 inh
O=C1O[C@H](c2ccccc2)[C@H](c2ccccc2)N2[C@H]1[C@@H](C(=O)O)[C@]1(C(=O)Nc3ccc(C#CC4(O)CCCCCC4)cc31)[C@H]2c1ccccc1OCCO	60*
COc1cc(C[C@H]2CO[C@H](c3ccc(O[C@@H]4O[C@H](CO)[C@@H](O)[C@H](O)[C@H]4O)c(OC)c3)[C@H]2CO)ccc1O	100*
COc1cccc(OC)c1C(=O)NC(=S)Nc1cccc(-c2nn3c(C)nnc3s2)c1	4
COc1ccc(-n2c(C)c(C(C)=O)c3cc(OCC(N)=O)ccc32)cc1	24
COc1cc(/C=C/c2ccc(OC)cc2OC)cc(OC)c1	51*
CS(=O)(=O)N(CC(=O)Nc1ccc(Oc2ccccc2)cc1)c1ccc(F)c(Cl)c1	13
COC(=O)COc1ccc(NC(=O)c2ccc([N+](=O)[O-])c(C)c2)cc1	-22
C[C@@H]1CN([C@@H](C)CO)S(=O)(=O)c2ccc(C#CCC3CCCC3)cc2O[C@H]1CN(C)Cc1cccc(C(=O)O)c1	62*
O=C(Cc1ccccc1[N+](=O)[O-])Nc1ccccc1C(=O)NC1CCCCC1	-10
O=c1cc(-c2ccc(O)c(O)c2)oc2c(C3O[C@H](CO)[C@H](O)[C@H](O)[C@H]3O)c(O)cc(O)c12 (stereo not given in full)	81*
C[C@H](O)c1nc2ccccc2c(=O)[nH]1	-9
Cc1nnc(SCc2nc(-c3ccc(Br)cc3)no2)n1-c1ccccc1	-10
O=C(Cn1cc(C(=O)c2ccccc2F)c2ccccc21)NCC1CCCO1 (stereo not given)	-6
O=C(CSc1ncn[nH]1)N(c1ccccc1)c1ccccc1	4
O=C1C[C@@H](c2ccccc2)Oc2cc(O)cc(O)c21	-14
Cc1ccc([N+](=O)[O-])c(OCCCSc2ncccn2)c1	16
O=S(=O)(NCCCCCCc1ccccc1)c1cccc2c(Cl)cccc12	55*
COC(=O)C1=COC(O[C@@H]2O[C@H](CO)[C@@H](O)[C@H](O)[C@H]2O)[C@@H]2[C@@H](C)[C@@H](OC(=O)/C=C/c3ccc(O)c(O)c3)[C@@H](O)[C@H]12 (stereo not given in full)	4
O=c1c(O[C@@H]2O[C@H](CO)[C@@H](O)[C@H](O)[C@H]2O)c(-c2ccc(O)c(O)c2)oc2cc(O)cc(O)c12	58*
CC(C)=CCc1cc(O[C@@H]2O[C@H](CO)[C@@H](O)[C@H](O)[C@H]2O)cc(CC=C(C)C)c1C(O)C(=O)O (stereo not given in full)	99*
NCCCCCCNS(=O)(=O)c1cccc2c(Cl)cccc12	-11
O=C(CSc1nc2ccccc2c(=O)[nH]1)Nc1ccc(F)c(Cl)c1	31
O=C(N/N=C/c1ccc(-c2cccc(Cl)c2)o1)c1ccccn1	6
COc1cc(-c2oc3cc(O)cc(O)c3c(=O)c2OC2OC(CO[C@@H]3O[C@@H](C)[C@H](O)[C@@H](O)[C@H]3O)C(O)C(O)C2O)ccc1O (stereo not given in full)	23
COC(=O)C1=COC(OC2OC(CO)C(O)C(O)C2O)C2C1C=CC2(O)CO (stereo not given)	99*
SMILES	EZH2 inh
C[C@H](CCC(=O)O)[C@H]1CCC2[C@@H]3CC[C@@H]4C[C@H](O)CC[C@]4(C)C3C=C[C@@]21C (stereo not given in full)	-10
O=C(CSc1nc2sc3c(c2c(=O)[nH]1)CCCC3)N(c1ccccc1)c1ccccc1	31
Clc1ccc(OCCCCSc2ncccn2)cc1	28
COC(=O)c1cc(NC(=O)COc2ccc(Cl)cc2C)cc(C(=O)OC)c1	6
CC(C)(Sc1ccc(CCN(CCCCC2CCCCC2)C(=O)NC2CCCCC2)cc1)C(=O)O	86*
Cc1ccc(-c2cc(C(F)F)n3ncc(C(=O)NCCCN4CCOCC4)c3n2)cc1	3
COC(=O)[C@H](Cc1ccc(N=[N+]=[N-])cc1)N1CC(/C=C/[C@@H](O)Cc2ccccc2)=C[C@@H](C2CC2)O1	0
CC1OC(Oc2cc(O)c3c(=O)cc(-c4ccc(O)cc4)oc3c2C2OC(CO)C(O)C(O)C2O)C(O)C(O)C1O (stereo not given)	2
COC(=O)[C@H](Cc1ccccc1)N1C(=O)O[C@H](Cc2ccccc2)[C@@H]1/C=C/C1CC1	56*
Cc1cccc(NC(=O)C(C)NS(=O)(=O)c2ccccc2)c1 (stereo not given)	10
Cn1c(SCC(=O)n2c3c(c4ccccc42)CCCC3)nnc1-c1ccco1	-26
O=C(CCCCC(=O)N/N=C/c1ccc(-c2cccc(Cl)c2)o1)NO	-1
CC(C)(C)[S@@](=O)N1Cc2cc(C(=O)NCc3ccncc3)nc(-c3cccc(-c4ccc(C#N)cc4)c3)c2[C@H]1CCO	0

Screening data: PubChem, Broad Institute
